Results on 31 sequences are retold here after article PMC7819943, “Rice protein-binding microarrays: a tool to detect cis-acting elements near promoter regions in rice”.

Over roughly 39,000 sequences, “fluorescence intensity (a.u.)” has its median near 4,300; the highest 2% begin near 39,000. What follows is part of a selection rich in the highest values, with near analogues and random picks from the rest.

The target of this test is T1, OsSMF1 (Oryza sativa, UniProt Q6ZLB0 1-436).
T1 sequence: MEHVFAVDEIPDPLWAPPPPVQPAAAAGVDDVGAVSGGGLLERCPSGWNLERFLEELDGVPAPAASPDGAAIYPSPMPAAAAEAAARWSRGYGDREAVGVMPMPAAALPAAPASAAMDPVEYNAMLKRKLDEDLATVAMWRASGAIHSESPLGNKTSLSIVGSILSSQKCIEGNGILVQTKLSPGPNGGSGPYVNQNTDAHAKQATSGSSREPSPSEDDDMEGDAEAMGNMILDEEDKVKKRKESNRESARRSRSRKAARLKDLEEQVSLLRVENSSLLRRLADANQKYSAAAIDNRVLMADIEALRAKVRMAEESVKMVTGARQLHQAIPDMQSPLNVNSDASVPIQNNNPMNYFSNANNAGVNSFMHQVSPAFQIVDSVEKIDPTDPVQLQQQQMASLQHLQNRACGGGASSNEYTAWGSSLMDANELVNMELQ
The test can be described thus: protein-binding microarray (RPBM); PBS, 2% BSA, 51.3 ng/ul salmon testes DNA, 50 uM zinc acetate, 200 nM TF, 25 C, 1 h; high values mean tight binding. The conditions noted are these: protein: recombinant; tags: N-terminal polyhistidine and DsRed monomer fusion (pET32a); chain copies: 2; label: CyDye5-dUTP incorporated in the synthesized complementary strand; 3' TTTTT single-stranded linker to array surface; dsDNA, one strand shown. The method in brief:
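Binding signal is defined as the fluorescence intensity of each feature in arbitrary units, read on an Axon 4000B scanner. Transcription factors with N-terminal polyhistidine and DsRed fusions came from E. coli BL21-CodonPlus and were purified on Ni–NTA. They were incubated at 200 nM for 1 h at 25 °C on a custom Agilent array that had been made double-stranded with Cy5-dUTP, with 50 µM zinc acetate present, and the array was washed.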
With “ACTTTCACAAAACTATACACATATCACTTTTCAATAAATACGGAGTCACCTAGTGCAG”, the binding signal was 19900 fluorescence intensity (a.u.). In the case of “GGGCGGAGCTGGTGCGGAGGGTGGCGTGGCAGCTCGAGGACGGAGTCACCTAGTGCAG”, the binding signal is 5260 fluorescence intensity (a.u.). “TCTGCAAGCACCAACGAGAAGCCACAAATGTTCACATCACCGGAGTCACCTAGTGCAG”: the binding signal was 3610 fluorescence intensity (a.u.). Under “TCATCTGGTACAAAATATATAGGACATCAATCATGGGGAACGGAGTCACCTAGTGCAG” stands 26200 fluorescence intensity (a.u.); under “TAATTAAATTGTCATATCACTTCTTAACTTATTGGACTAACGGAGTCACCTAGTGCAG”, 3220 fluorescence intensity (a.u.). The value for “TTTTCAATTGTACATTGAGTCATTGACAATGCACAATTTACGGAGTCACCTAGTGCAG” was 3680 fluorescence intensity (a.u.); that for “ATCACATCAAAACTTTTCTACACATATAAACTTCTAACTTCGGAGTCACCTAGTGCAG” was 27400 fluorescence intensity (a.u.); that for “ATCAAAATAGATTAAAGTTTAGTTTTAACGAAACTAGTTTCGGAGTCACCTAGTGCAG” was 3180 fluorescence intensity (a.u.). Under “CGAGCCGCCTCCGCCACCGCCGCCTCCTTCCGACCAGCCGCGGAGTCACCTAGTGCAG” stands 3530 fluorescence intensity (a.u.); under “TATATAAGAGACCTCACCTCCAAGAATCTCCAGAGAGAGACGGAGTCACCTAGTGCAG”, 22900 fluorescence intensity (a.u.).

With “AGACACTTTTGCAGGGATTGCTCAGACTTAGTTTCAGAGTCGGAGTCACCTAGTGCAG”, the binding signal was 3940 fluorescence intensity (a.u.).

“ACGGCGGGAACAATTGTGGGCGGTGGCCTTGGCCGAATCGCGGAGTCACCTAGTGCAG”: the binding signal is 55000 fluorescence intensity (a.u.). As for “TCCTTCTTCCTTGGCCTCTTCCTAATGACAAGCCCTTGCGCGGAGTCACCTAGTGCAG”, the binding signal is 3610 fluorescence intensity (a.u.). Take “ATCGTCGTCGCCGCCGCCTCCCATGTCGTTGCTGTCGCCGCGGAGTCACCTAGTGCAG”: the binding signal is 3240 fluorescence intensity (a.u.).

“CTCTGTGCTGAAATGGTTAGGTATGTTTTCTTTCTGCTCTCGGAGTCACCTAGTGCAG”: the binding signal is 40700 fluorescence intensity (a.u.). For the sequence “GCCGCACCGGTCGGTTTCAGCGCGTGTGACACGCAGATTCCGGAGTCACCTAGTGCAG”, the binding signal is 3500 fluorescence intensity (a.u.). The value for “GTTTTATTGTTGAATTTTATATATTGTCACGTCCCCTTTTCGGAGTCACCTAGTGCAG” was 4350 fluorescence intensity (a.u.). As for “CAGTGCCGACTGCCGAGGCAGAGAGGCAGACAAAGTGACACGGAGTCACCTAGTGCAG”, the binding signal was 54900 fluorescence intensity (a.u.). Take “TGCTGCCAGAGTCAGTAGGTGCCCTCTTCCACCTGCAGACCGGAGTCACCTAGTGCAG”: the binding signal was 3270 fluorescence intensity (a.u.). As for “GCGCATTGGCGAGGACTGCGACTATCTGGGAAGCGTGAAGCGGAGTCACCTAGTGCAG”, the binding signal is 51500 fluorescence intensity (a.u.). Under “AAATAGTCACACATAAAATACTATTCATATTTTATCATCTCGGAGTCACCTAGTGCAG” stands 13500 fluorescence intensity (a.u.); under “CTTCTCCTGCATGGCAAGTCGCTGATCACAACTACGCATCCGGAGTCACCTAGTGCAG”, 3610 fluorescence intensity (a.u.). As for “ATTGTACACAACAAATTGAAATTTTCAATTCAACTTTTAACGGAGTCACCTAGTGCAG”, the binding signal is 43200 fluorescence intensity (a.u.). For “CTTAAAGCAGTTTGACTTTGACCAAAGTCAAAACGTCTTACGGAGTCACCTAGTGCAG”, the binding signal is 40600 fluorescence intensity (a.u.). For the sequence “TAAACGCAAATTCTATATCACAACCACGTAAGTTTAGTAGCGGAGTCACCTAGTGCAG”, the binding signal is 3870 fluorescence intensity (a.u.).

Take “GCAGGCTGAATAAAACTGTATTGTCATCGATGATATTGGTCGGAGTCACCTAGTGCAG”: the binding signal is 5020 fluorescence intensity (a.u.). The value for “ATCTTAAGCTCCTCATTTCATCTATGATTGGCTTGCTTTACGGAGTCACCTAGTGCAG” was 3180 fluorescence intensity (a.u.). For the sequence “CGCATTGAGCCATTTACACTACACACACAGCCCCAGATTCCGGAGTCACCTAGTGCAG”, the binding signal was 3420 fluorescence intensity (a.u.). The value for “GCTGCTGCACCACGTCCTTCCTCTTCCTCGCCCCACCACCCGGAGTCACCTAGTGCAG” was 6380 fluorescence intensity (a.u.). As to “CAATTCATCTATAACTAATTTAATAGTCAATTCATACAATCGGAGTCACCTAGTGCAG”, the binding signal is 44100 fluorescence intensity (a.u.). Under “ACTATGGATATCTGTTTTAGCTGACATGGCATCCTACTCACGGAGTCACCTAGTGCAG” stands 8140 fluorescence intensity (a.u.).
